Experiment in all cases: NCI-60 one-dose screen, 48 h (100 = growth as untreated, 0 = no growth, -100 = all killed)
What all share (settings): 10 µM unless noted

Experiment [1] relates to DU-145 prostate.
Experiment [2] concerns K-562 leukemia.
For experiment [3], the system named is MALME-3M melanoma.
In experiment [4] the test system is MDA-MB-231 breast.
The test system of experiment [5] is RXF 393 renal.
The test system of experiment [6] is SF-268 CNS.
Experiment [7] relates to SF-295 CNS.
Experiment [8] deals with SF-539 CNS.
The subject of experiment [9] is M14 melanoma.
For experiment [10], the system named is HCT-15 colon.
For experiment [11], the system named is HT29 colon.
Experiment [12] deals with SNB-75 CNS.
Experiment [13] concerns U251 CNS.
In experiment [14] the test system is PC-3 prostate.
Experiment [15] has as its system SK-MEL-5 melanoma.
The test system of experiment [16] is UACC-62 melanoma.
Experiment [17] deals with LOX IMVI melanoma.
The subject of experiment [18] is SK-MEL-28 melanoma.
Experiment [19] deals with UACC-257 melanoma.
Experiment [20] relates to SNB-19 CNS.

The record followed here is PubChem BioAssay (NCI).

The panel holds about 83,000 compounds, 20% with a hit somewhere; the sample as a whole holds those more often.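 Plates (96-well) were seeded with cells, treated with compound at one concentration, and incubated for 48 hours before percent growth was determined.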 A number with no mark means an inactive call. Activity calls are given as the source filed them. The calls were made as follows: active = growth percent below 10; inactive = the rest.

With `CCOC(=O)C(C#N)C1CCCCC1` (stereo unspecified), the growth in experiment [1] is 104%; in experiment [2] it was 79.3%; in experiment [3], 95.6%; in experiment [4], 81.3%; in experiment [5], 99.3%; in [6] it was 91%. In addition, the growth in experiment [7] was 93.5%; in experiment [8], 122%; in experiment [9], 101%; in experiment [10], 95.9%; in [11], 108%; in [12], 97.9%. Also, the growth in experiment [13] was 93.8%; in experiment [14] it was 80.7%; in experiment [15] it was 103%; in experiment [16], 75.6%; in experiment [17] it was 92.4%; in experiment [18], 108%.
Take `CC1=CC(=O)CC(C)(C)[C@@]1(O)/C=C/[C@@H](C)O`: the growth in [1] is 108%; in experiment [2], 115%; in experiment [3], 102%; in experiment [4] it was 93.3%; in [5], 93.3%; in [6], 98.1%. The growth in experiment [7] was 91.5%; in experiment [8], 102%; in experiment [19], 89.1%; in experiment [10], 89.4%; in experiment [11], 112%; in [20], 97.7%. Moreover, the growth is 90.8% in [13]; 101% in [14]; 97.4% in [15]; 99.7% in experiment [16]; 93.7% in experiment [17]; 108% in experiment [18].
Regarding `CCC(=O)OCc1cccc(OC)c1`, the growth in experiment [1] was 111%; in experiment [2], 62.4%; in experiment [3], 116%; in [4] it was 97.4%; in experiment [5] it was 103%; in experiment [6], 107%. In addition, the growth in experiment [7] is 104%; in experiment [8], 98%; in experiment [9], 96.3%; in experiment [10], 92.2%; in experiment [11], 90%; in [12] it was 59.7%. Also, the growth in experiment [13] is 93.2%; in experiment [14], 86.5%; in [15], 104%; in experiment [16], 95.8%; in experiment [17], 92.1%; in [18] it was 107%.
As to `COc1ccc2c(c1)C(=O)/C(=C/c1cccc(OCC(=O)Nc3nc4c(s3)CCCC4)c1)O2`, the growth in [1] is 32.9%; in experiment [2], -46.8% (active); in experiment [3] it was -67.6% (active); in experiment [4], 23.5%; in [5], -43.8% (active); in [6] it was -26.9% (active). For the same compound, the growth in experiment [7] was 52.1%; in [8], -83.2% (active); in experiment [19], -22.4% (active); in [10], -15.7% (active); in experiment [11] it was -74.3% (active); in experiment [12], 19%. For the same compound, the growth in experiment [13] is 41.9%; in experiment [15], -14% (active); in experiment [16], 79.1%; in experiment [17] it was -70.3% (active); in experiment [18], 38.1%.
On to `CC1CN(C(C)C)C(=S)N(c2ccccc2)C1=O` (stereo unspecified), for which the growth in [1] was 103%; in experiment [2], 95.9%; in experiment [3] it was 82%; in [4], 90.4%; in [5], 102%; in experiment [6], 98.8%. Besides, the growth is 108% in experiment [7]; 96.4% in experiment [8]; 93.2% in experiment [9]; 104% in experiment [10]; 104% in experiment [11]; 119% in [12]. Moreover, the growth is 99.9% in experiment [13]; 105% in experiment [14]; 98.1% in experiment [15]; 94.4% in experiment [16]; 93.4% in experiment [17]; 122% in experiment [18].
Regarding `Cc1ccc(SCN2CCN(c3cccc(Cl)c3)CC2)cc1`, the growth in experiment [1] was 116%; in experiment [2], 118%; in experiment [3] it was 87.3%; in experiment [4], 84.3%; in [5], 108%; in [6], 100%. Besides, the growth was 97.3% in [7]; 96.2% in [8]; 93.1% in [10]; 110% in experiment [11]; 85.4% in experiment [12]; 89.1% in experiment [13]. Also, the growth was 101% in experiment [14]; 93.7% in experiment [15]; 89% in [16]; 81.6% in [17]; 120% in experiment [18].
With `O=C(O)c1cn(C2CC2)c2cc(N3CCN(Cc4nc5c(cnn5-c5ccc([N+](=O)[O-])cc5)c(=O)[nH]4)CC3)c(F)cc2c1=O`, the growth in [1] is 110%; in [2] it was 92.6%; in experiment [3], 98.1%; in [4] it was 92.4%; in experiment [5] it was 107%; in experiment [6] it was 96.4%. The growth in [7] is 105%; in experiment [8] it was 97.8%; in experiment [19], 106%; in experiment [10], 102%; in experiment [11], 102%; in experiment [20], 106%. Also, the growth was 106% in [13]; 93.9% in [14]; 99% in experiment [15]; 86.6% in experiment [16]; 101% in experiment [17]; 106% in experiment [18].
Regarding `C=C1CC2(OC1=O)C(=O)N(CCCCCCCN1C(=O)C3(CC(=C)C(=O)O3)c3ccccc31)c1ccccc12` (stereo unspecified), the growth was 58.2% in [1]; 5% (active) in experiment [2]; -61.4% (active) in [3]; -9.65% (active) in experiment [4]; -32.8% (active) in [5]; 60.3% in [6]. Besides, the growth in experiment [7] is 82.6%; in experiment [8], 16.9%; in experiment [19] it was 65%; in experiment [10] it was -19.6% (active); in experiment [11], -17.4% (active); in experiment [20], 67.9%. The growth in experiment [13] was 36.5%; in experiment [14], 45.7%; in [15] it was 61.3%; in experiment [16], 34.9%; in experiment [17] it was -82.5% (active); in [18], 9.63% (active).
Take `COc1ccc(-c2cc(=O)[nH]c3c(OC)c4ccccc4c(OC)c23)cc1`: the growth was 2.29% (active) in experiment [1]; 8.05% (active) in experiment [2]; 51.3% in experiment [3]; 35.6% in experiment [4]; 9.4% (active) in experiment [5]; 34.8% in experiment [6]. Further, the growth in [7] is 8.09% (active); in experiment [19], 73.8%; in experiment [9], 1.54% (active); in experiment [10], 26.3%; in experiment [11], 2.07% (active); in [12], 13.3%. In addition, the growth in experiment [20] was 50.5%; in [13], 23.8%; in experiment [14] it was 14.8%; in experiment [15], 18.8%; in experiment [16], 21.1%; in [17], 46.9%. Further, the growth in experiment [18] is 56.6%.
